The record followed here is paper PMC9838217, “Structure of SALL4 zinc finger domain reveals link between AT-rich DNA binding and Okihiro syndrome”.

Where a chain is given by its changes, count along the chain named.

The first experiment deals with T1, SALL4 ZFC4 WT (HT-SELEX) (Mus musculus, UniProt Q8BX22 870-940).
T1 sequence: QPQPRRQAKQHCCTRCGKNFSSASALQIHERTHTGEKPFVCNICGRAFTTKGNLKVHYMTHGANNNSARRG
The experiment is described as follows: HT-SELEX; high values mean tight binding. The settings on record: protein: recombinant; vector His6-GST; dsDNA, one strand shown. The essentials: (§1)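 Purified recombinant mouse SALL4 zinc finger cluster 4 (residues 870–940, 1 µg) was incubated with library DNA (1.5 µg first cycle, 200 ng later) in 100 µl buffer (10 mM Tris–HCl pH 7.5, 50 mM NaCl, poly(dI-dC), DTT) for 10 min at room temperature. Ni2+ bead-captured complexes were washed, PCR-amplified and reselected for up to 6 cycles, in triplicate, then MiSeq-sequenced and scanned for 6-mers. Binding signal is each canonical k-mer's read fraction as fold change versus the initial random library.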
Regarding GTGTCA, the binding signal was 0.688 ± 0.0282 fold-change vs cycle 0.
As for ACGACT, the binding signal turned out to be 0.624 ± 0.0259 fold-change vs cycle 0.
Same read-out and setting: with TGTACA the figure was 1.21 ± 0.0321 fold-change vs cycle 0; with CGATAG, 0.68 ± 0.0214 fold-change vs cycle 0; with GATGCA, 0.68 ± 0.0339 fold-change vs cycle 0.
Same read-out and setting: the result for AAACTG reads 1.1 ± 0.0398 fold-change vs cycle 0.
On the same count and under the same terms, with AAGTTA the figure was 2.21 ± 0.185 fold-change vs cycle 0; with ACTTTG, 1.14 ± 0.054 fold-change vs cycle 0.
Regarding ACACGG, the binding signal was 0.354 ± 0.0115 fold-change vs cycle 0.
On to AGGAAC, for which the binding signal is 0.86 ± 0.0507 fold-change vs cycle 0.
Same read-out and setting: the result for AGGAGA reads 0.932 ± 0.027 fold-change vs cycle 0; that for CAAAAC, 0.936 ± 0.0391 fold-change vs cycle 0; that for AAGTGA, 1.34 ± 0.0271 fold-change vs cycle 0.
The same measure, in the same setting: the result for ACAGGT reads 0.824 ± 0.0401 fold-change vs cycle 0; that for CATAAC, 1.83 ± 0.124 fold-change vs cycle 0; that for CTAAGA, 1.36 ± 0.0387 fold-change vs cycle 0.
The same measure, in the same setting: with ATGTCA the figure was 1.23 ± 0.0617 fold-change vs cycle 0; with GTACTA, 1.24 ± 0.0382 fold-change vs cycle 0.
On to GTTTGA, for which the binding signal was 1.14 ± 0.0365 fold-change vs cycle 0.
Regarding ACATGC, the binding signal came to 0.613 ± 0.0259 fold-change vs cycle 0.
Same read-out and setting: with CAGCTA the figure was 0.637 ± 0.0596 fold-change vs cycle 0; with GGTACA, 0.743 ± 0.0263 fold-change vs cycle 0; with CTGTCA, 0.753 ± 0.03 fold-change vs cycle 0.
Same read-out and setting: the result for CCGGAA reads 0.325 ± 0.0139 fold-change vs cycle 0; that for ATGAGC, 0.659 ± 0.0207 fold-change vs cycle 0.
The same measure, in the same setting: with ATGAGG the figure was 0.907 ± 0.0235 fold-change vs cycle 0; with CAACCC, 0.417 ± 0.0301 fold-change vs cycle 0.
AAAATG: the binding signal came to 1.68 ± 0.0946 fold-change vs cycle 0.
Take GTTCCA: the binding signal was 0.74 ± 0.03 fold-change vs cycle 0.
On the same count and under the same terms, the result for ATACTA reads 2.04 ± 0.115 fold-change vs cycle 0; that for ATTACG, 1.22 ± 0.102 fold-change vs cycle 0.
Consider ACGAGA, for which the binding signal came to 0.811 ± 0.0345 fold-change vs cycle 0.
Turning to ATGCCA, the binding signal was 0.517 ± 0.0281 fold-change vs cycle 0.
The same measure, in the same setting: the result for AAGATT reads 2.05 ± 0.0988 fold-change vs cycle 0.
Still for that read-out and setting: with AATTGG the figure was 1.07 ± 0.0351 fold-change vs cycle 0; with TATGCA, 1.19 ± 0.0704 fold-change vs cycle 0.
Still for that read-out and setting: with AACCGA the figure was 0.657 ± 0.0177 fold-change vs cycle 0; with GGGGGA, 0.31 ± 0.0219 fold-change vs cycle 0.
Regarding AGTGAA, the binding signal was found to be 1.35 ± 0.0774 fold-change vs cycle 0.
The same measure, in the same setting: with AGCACA the figure was 0.64 ± 0.039 fold-change vs cycle 0.

The target of the next experiment is T2, SALL4 ZFC4 R900W (HT-SELEX) (Mus musculus, UniProt Q8BX22 870-940, R900W).
T2 sequence: T1 sequence with R31W
The experiment is described as follows: HT-SELEX; high values mean tight binding. The settings on record: protein: recombinant; vector His6-GST; dsDNA, one strand shown. The method, boiled down:
as §1
Consider GTGTCA, for which the binding signal worked out at 0.805 ± 0.0104 fold-change vs cycle 0.
Same read-out and setting: the result for ACGACT reads 0.718 ± 0.0114 fold-change vs cycle 0; that for TGTACA, 1.32 ± 0.00394 fold-change vs cycle 0.
Same read-out and setting: the result for CGATAG reads 0.774 ± 0.0246 fold-change vs cycle 0.
With GATGCA, the binding signal came out at 0.75 ± 0.0294 fold-change vs cycle 0.
On the same count and under the same terms, the result for AAACTG reads 1.2 ± 0.0458 fold-change vs cycle 0; that for AAGTTA, 2.17 ± 0.193 fold-change vs cycle 0; that for ACTTTG, 1.27 ± 0.0366 fold-change vs cycle 0.
ACACGG: the binding signal was found to be 0.455 ± 0.00764 fold-change vs cycle 0.
On the same count and under the same terms, with AGGAAC the figure was 1.02 ± 0.0591 fold-change vs cycle 0; with AGGAGA, 1.09 ± 0.059 fold-change vs cycle 0.
Take CAAAAC: the binding signal is 1.06 ± 0.0573 fold-change vs cycle 0.
The same measure, in the same setting: the result for AAGTGA reads 1.52 ± 0.0501 fold-change vs cycle 0; that for ACAGGT, 0.95 ± 0.0293 fold-change vs cycle 0; that for CATAAC, 1.43 ± 0.0541 fold-change vs cycle 0.
Still for that read-out and setting: the result for CTAAGA reads 1.51 ± 0.0736 fold-change vs cycle 0.
Still for that read-out and setting: the result for ATGTCA reads 1.34 ± 0.0399 fold-change vs cycle 0.
Consider GTACTA, for which the binding signal was 1.37 ± 0.098 fold-change vs cycle 0.
The same measure, in the same setting: with GTTTGA the figure was 1.26 ± 0.0348 fold-change vs cycle 0.
For ACATGC, the binding signal came out at 0.7108 ± 0.0052 fold-change vs cycle 0.
On to CAGCTA, for which the binding signal amounted to 0.727 ± 0.0267 fold-change vs cycle 0.
Still for that read-out and setting: the result for GGTACA reads 0.823 ± 0.0156 fold-change vs cycle 0; that for CTGTCA, 0.862 ± 0.0445 fold-change vs cycle 0.
Still for that read-out and setting: with CCGGAA the figure was 0.368 ± 0.0111 fold-change vs cycle 0.
As to ATGAGC, the binding signal was 0.736 ± 0.0172 fold-change vs cycle 0.
On the same count and under the same terms, with ATGAGG the figure was 1.03 ± 0.0436 fold-change vs cycle 0; with CAACCC, 0.488 ± 0.0225 fold-change vs cycle 0.
The same measure, in the same setting: the result for AAAATG reads 1.56 ± 0.0588 fold-change vs cycle 0.
Turning to GTTCCA, the binding signal is 0.862 ± 0.0102 fold-change vs cycle 0.
Still for that read-out and setting: the result for ATACTA reads 2.07 ± 0.172 fold-change vs cycle 0.
Still for that read-out and setting: with ATTACG the figure was 1.27 ± 0.0629 fold-change vs cycle 0.
On the same count and under the same terms, the result for ACGAGA reads 0.922 ± 0.0447 fold-change vs cycle 0.
For ATGCCA, the binding signal was 0.565 ± 0.0177 fold-change vs cycle 0.
On the same count and under the same terms, the result for AAGATT reads 2.08 ± 0.121 fold-change vs cycle 0; that for AATTGG, 1.15 ± 0.0596 fold-change vs cycle 0; that for TATGCA, 1.16 ± 0.0312 fold-change vs cycle 0.
On the same count and under the same terms, the result for AACCGA reads 0.7295 ± 0.00455 fold-change vs cycle 0; that for GGGGGA, 0.349 ± 0.0327 fold-change vs cycle 0.
Regarding AGTGAA, the binding signal is 1.52 ± 0.125 fold-change vs cycle 0.
On to AGCACA, for which the binding signal is 0.77 ± 0.0406 fold-change vs cycle 0.

For another experiment, the target named is T3, SALL4 ZFC4 G921D (HT-SELEX) (Mus musculus, UniProt Q8BX22 870-940, G921D).
T3 sequence: T1 sequence with G52D
The experiment is described as follows: HT-SELEX; high values mean tight binding. The following applies: protein: recombinant; vector His6-GST; dsDNA, one strand shown. The essentials:
as §1
On to GTGTCA, for which the binding signal came out at 0.881 ± 0.0197 fold-change vs cycle 0.
Still for that read-out and setting: the result for ACGACT reads 0.813 ± 0.0216 fold-change vs cycle 0.
Still for that read-out and setting: with TGTACA the figure was 1.26 ± 0.0338 fold-change vs cycle 0; with CGATAG, 0.851 ± 0.0176 fold-change vs cycle 0; with GATGCA, 0.848 ± 0.0393 fold-change vs cycle 0.
Same read-out and setting: the result for AAACTG reads 1.17 ± 0.0583 fold-change vs cycle 0; that for AAGTTA, 1.9 ± 0.254 fold-change vs cycle 0.
Consider ACTTTG, for which the binding signal came out at 1.24 ± 0.052 fold-change vs cycle 0.
For the sequence ACACGG, the binding signal was determined as 0.548 ± 0.0679 fold-change vs cycle 0.
Still for that read-out and setting: the result for AGGAAC reads 1.04 ± 0.0533 fold-change vs cycle 0; that for AGGAGA, 1.06 ± 0.044 fold-change vs cycle 0; that for CAAAAC, 1.08 ± 0.0366 fold-change vs cycle 0.
On the same count and under the same terms, with AAGTGA the figure was 1.42 ± 0.0562 fold-change vs cycle 0.
Still for that read-out and setting: with ACAGGT the figure was 0.985 ± 0.0191 fold-change vs cycle 0; with CATAAC, 1.37 ± 0.0667 fold-change vs cycle 0; with CTAAGA, 1.42 ± 0.0981 fold-change vs cycle 0.
Turning to ATGTCA, the binding signal worked out at 1.32 ± 0.0617 fold-change vs cycle 0.
Same read-out and setting: with GTACTA the figure was 1.29 ± 0.0902 fold-change vs cycle 0; with GTTTGA, 1.23 ± 0.0615 fold-change vs cycle 0; with ACATGC, 0.774 ± 0.017 fold-change vs cycle 0.
The same measure, in the same setting: with CAGCTA the figure was 0.82 ± 0.0545 fold-change vs cycle 0.
The same measure, in the same setting: the result for GGTACA reads 0.894 ± 0.0191 fold-change vs cycle 0.
On to CTGTCA, for which the binding signal was determined as 0.932 ± 0.0438 fold-change vs cycle 0.
The same measure, in the same setting: the result for CCGGAA reads 0.491 ± 0.0897 fold-change vs cycle 0.
Same read-out and setting: with ATGAGC the figure was 0.836 ± 0.0347 fold-change vs cycle 0.
Still for that read-out and setting: the result for ATGAGG reads 1.06 ± 0.0374 fold-change vs cycle 0; that for CAACCC, 0.582 ± 0.0463 fold-change vs cycle 0.
Regarding AAAATG, the binding signal turned out to be 1.46 ± 0.0958 fold-change vs cycle 0.
For the sequence GTTCCA, the binding signal turned out to be 0.915 ± 0.0401 fold-change vs cycle 0.
On the same count and under the same terms, the result for ATACTA reads 1.84 ± 0.179 fold-change vs cycle 0; that for ATTACG, 1.23 ± 0.0609 fold-change vs cycle 0; that for ACGAGA, 0.957 ± 0.0409 fold-change vs cycle 0.
Regarding ATGCCA, the binding signal amounted to 0.695 ± 0.0326 fold-change vs cycle 0.
With AAGATT, the binding signal was 1.88 ± 0.183 fold-change vs cycle 0.
The same measure, in the same setting: with AATTGG the figure was 1.19 ± 0.036 fold-change vs cycle 0; with TATGCA, 1.15 ± 0.0173 fold-change vs cycle 0; with AACCGA, 0.812 ± 0.0455 fold-change vs cycle 0.
Same read-out and setting: the result for GGGGGA reads 0.439 ± 0.0654 fold-change vs cycle 0.
Still for that read-out and setting: with AGTGAA the figure was 1.39 ± 0.134 fold-change vs cycle 0.
Consider AGCACA, for which the binding signal stood at 0.894 ± 0.0466 fold-change vs cycle 0.
